Measured values reported in PubChem BioAssay AID2315 (National Center for Advancing Translational Sciences (NCATS), 2010).
In all, about 290,000 compounds went through this assay and about 27,000 (9.3%) were called active. Rule as the data show it: active = inhibition mostly above about 28% (no sharp cut-off); inactive = mostly below about 43%. Shown is part of a subset that was picked to be rich in actives.

Assay: A qHTS for Small Molecule Inhibitors of Shiga Toxin; also: 0% is about no effect
Conditions: Vero cells, Shiga toxin protein synthesis inhibition reporter; at 38.7 µM, stronger effect = higher value

SMILES	inhibition
CC(C)(C)c1ccc(C(=O)NNC(=O)Cc2ccccc2)cc1	76.6% (active)
Cn1c(/C(C#N)=C2/CCCCCN2)nc2ccccc21	9.28% (inactive)
O=C(NCc1ccccc1)C(c1ccccc1)N(C(=O)c1csnn1)c1ccc(F)cc1 (configuration not stated)	-3.73% (inactive)
COC(=O)N/N=C/c1ccc(/C=N/NC(=O)OC)cc1	-9.65% (inactive)
CC(=O)c1sc(NC(=O)c2cccc3ccccc23)nc1C	31.4% (inactive)
NS(=O)(=O)c1ccc(CCNc2nc(C(F)(F)F)nc3ccccc23)cc1	-9.53% (inactive)
COc1cc(CN2CCCN(C)CC2)c([N+](=O)[O-])cc1OC	-4.36% (inactive)
Cc1cc(C)n(-c2nnc(N3CCN(c4ccccc4)CC3)nn2)n1	35.7% (active)
CC(=O)Nc1cccc(-c2csc(Nc3cccc(C)n3)n2)c1	103% (active)
CC(=O)NCCC(=O)Nc1nc(C)c(Cc2ccc3c(c2)OCO3)s1	13.3% (inactive)
Nc1cc(N)nc(SCc2cccc(F)c2)n1	62.3% (active)
CCOC(=O)c1cnc(SCc2nc(N)nc(Nc3ccc(OC)cc3)n2)nc1N	19.9% (inactive)
O=C(NCCc1ccc(Cl)cc1Cl)c1cc([N+](=O)[O-])c[nH]c1=O	-2.76% (inactive)
CC1CCC(NC(=O)CN(C)S(=O)(=O)c2ccc3c(c2)c(=O)n(C)c(=O)n3C)CC1 (configuration not stated)	-2.58% (inactive)
S=C(c1ccccc1)N1CCCC1	-8.23% (inactive)
Cc1cc(C)c2c(=O)[nH]c(SCC(=O)Nc3ccc(Br)cc3)nc2n1	3.52% (inactive)
CC12CN3CCN(CC(C3)/C1=N\NC(=O)c1ccccc1N)C2	60.8% (active)
CN(C(=O)CN1C(=O)CCSc2ccc(S(=O)(=O)N3CCCC3)cc21)c1ccccc1	-7.94% (inactive)
Cc1nc2cc(-c3ccc(F)cc3)nn2c(N2CCOCC2)c1C	62.6% (inactive)
CN1C2C=C(N(C(=O)c3ccc(Cl)cc3)c3ccccc3)CC1CC2 (configuration not stated)	-14.6% (inactive)
COc1ccccc1Oc1ccc(N2CC(C(=O)OCC(=O)c3ccc(F)cc3)CC2=O)cc1 (configuration not stated)	7.33% (inactive)
CCc1ccccc1NC(=O)c1ccc2snnc2c1	-5.07% (inactive)
C=CCNc1nc(C)nc(OC)n1	-12.3% (inactive)
CC(=C/c1ccccc1)/C=N/NC(=O)c1cc(C)oc1C	0% (inactive)
COc1ccc(-c2noc(COc3ccc(Cl)c(C)c3)n2)cc1	25.5% (active)
C/C(=N\NC(=O)c1cccc([N+](=O)[O-])c1)c1cccnc1	11.6% (inactive)
Cc1ccc(Cn2ncc3c4sc(C)cc4n(C)c3c2=O)c(C)c1	-2.93% (inactive)
